Results reported in PubChem BioAssay AID1159580 (chemical genetic matrix, 2015).
Where “and” joins values, the source holds several entries; their conditions need not be identical. Equal values may be shown once. Screen size: about 5,500 compounds; about 2,000 (36%) were called active. About 18% were inconclusive and are not listed. No stated cut-off is given here; in the data, active means normalized growth mostly below about 0.91 (no sharp cut-off); inconclusive means no clear call, values can overlap the other calls; inactive means mostly above about 0.92. The list shows a part of the results.

Test: chemical genetic growth profiling, strain panel (AID 1159580);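 further: tested at 20 µM; growth read once vehicle control cultures reached saturation at 30 °C; 1 = growth at the plate median or of vehicle wells; lower values mean less growth of the strain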
Conditions: S. cerevisiae deletion strains, growth OD

Measured: normalized growth

O=C(O)c1cccnc1
inactive: locus YAL013W, strain DEP1, active compounds read low 0.987 | locus YAL021C, strain ccr4, active compounds read low 1 | locus YAL026C, strain drs2, active compounds read low 0.993 | locus YAL030W, strain snc1, active compounds read low 0.994 | locus YBL061C, strain skt5, active compounds read low 1.02 | locus YBR009C, strain hhf1, active compounds read low 1.01 | locus YBR021W, strain FUR4, active compounds read low 1.02 | locus YBR023C, strain chs3, active compounds read low 1.01 | locus YBR171W, strain sec66, active compounds read low 0.997 | locus YBR229C, strain ROT2, active compounds read low 0.96 | locus YBR231C, strain swc5, active compounds read low 0.996 | locus YBR279W, strain paf1, active compounds read low 1 | locus YCL011C, strain gbp2, active compounds read low 0.984 | locus YCL016C, strain dcc1, active compounds read low 1.03 | locus YCL029C, strain bik1, active compounds read low 1.01 | locus YCL061C, strain MRC1, active compounds read low 1 | locus YCL069W, strain vba3, active compounds read low 0.976 | locus YCR088W, strain abp1, active compounds read low 0.992 | locus YDL005C, strain med2, active compounds read low 0.98 | locus YDL035C, strain GPR1, active compounds read low 0.968 | locus YDL040C, strain nat1, active compounds read low 0.987 | locus YDL074C, strain BRE1, active compounds read low 1.02 | locus YDL101C, strain DUN1, active compounds read low 1.01 | locus YDL134C, strain PPH21, active compounds read low 0.984 | locus YDL185W, strain tfp1, active compounds read low 1.01 | locus YDL192W, strain arf1, active compounds read low 1 | locus YDR001C, strain nth1, active compounds read low 0.992 | locus YDR069C, strain doa4, active compounds read low 1.01 | locus YDR101C, strain arx1, active compounds read low 1.02 | locus YDR137W, strain rgp1, active compounds read low 1.05 | locus YDR150W, strain NUM1, active compounds read low 0.983 | locus YDR159W, strain sac3, active compounds read low 0.977 | locus YDR162C, strain NBP2, active compounds read low 0.985 | locus YDR195W, strain ref2 1.01 | locus YDR297W, strain sur2, active compounds read low 0.996 | locus YDR318W, strain mcm21, active compounds read low 1.04 | locus YDR334W, strain swr1, active compounds read low 0.971 | locus YDR335W, strain msn5, active compounds read low 0.993 | locus YDR388W, active compounds read low 1 | locus YDR392W, strain spt3, active compounds read low 0.973 | locus YDR502C, strain sam2, active compounds read low 1 | locus YEL003W, strain gim4, active compounds read low 0.985 | locus YEL037C, strain rad23, active compounds read low 0.977 | locus YEL061C, strain CIN8 (second series), active compounds read low 0.98 | locus YEL061C, strain CIN8, active compounds read low 0.989 | locus YER015W, strain faa2, active compounds read low 0.998 | locus YER016W, strain bim1, active compounds read low 0.992 | locus YER110C, active compounds read low 0.985 | locus YER111C, strain swi4, active compounds read low 0.999 | locus YER155C, strain BEM2 (second series), active compounds read low 0.995 | locus YER155C, strain BEM2, active compounds read low 1.02 | locus YER167W, strain BCK2, active compounds read low 0.982 | locus YFR010W, strain ubp6, active compounds read low 0.995 | locus YGL078C, strain dbp3, active compounds read low 1 | locus YGL086W, strain mad1, active compounds read low 1.02 | locus YGL167C, strain pmr1, active compounds read low 1.01 | locus YGL173C, strain kem1, active compounds read low 1.01 | locus YGL227W, strain vid30, active compounds read low 0.987 | locus YGL240W, strain doc1, active compounds read low 1.01 | locus YGL248W, strain PDE1, active compounds read low 0.983 | locus YGL253W, strain hxk2, active compounds read low 0.987 | locus YGR078C, strain PAC10, active compounds read low 1.04 | locus YGR135W, strain pre9, active compounds read low 1.05 | locus YGR229C, strain SMI1, active compounds read low 1.03 | locus YGR252W, strain gcn5, active compounds read low 0.919 | locus YHR013C, strain ard1, active compounds read low 1.04 | locus YHR027C, strain rpn1, active compounds read low 1.01 | locus YHR030C, strain SLT2, active compounds read low 0.997 and 1 | locus YHR079C, strain IRE1 (second series), active compounds read low 1.01 | locus YHR079C, strain IRE1, active compounds read low 1.03 | locus YHR094C, strain hxt1, active compounds read low 0.999 | locus YHR129C, strain ARP1, active compounds read low 1.01 | locus YHR142W, strain chs7, active compounds read low 1.01 | locus YHR200W, strain rpn10, active compounds read low 1.02 | locus YIL066C, strain RNR3, active compounds read low 0.982 | locus YIL073C, strain SPO22, active compounds read low 1.01 | locus YIL125W, strain kgd1, active compounds read low 0.984 | locus YIR030C, strain dcg1, active compounds read low 0.996 | locus YJL092W, strain hpr5, active compounds read low 0.978 | locus YJL095W, strain BCK1 (second series), active compounds read low 1 | locus YJL095W, strain BCK1, active compounds read low 1.05 and 0.999 | locus YJL115W, strain asf1, active compounds read low 0.973 | locus YJL129C, strain trk1, active compounds read low 0.949 | locus YJL134W, strain LCB3, active compounds read low 0.991 | locus YJL154C, strain vps35, active compounds read low 0.977 | locus YJL164C, strain tpk1, active compounds read low 1.02 | locus YJL166W, strain qcr8, active compounds read low 0.988 | locus YJL168C, strain set2, active compounds read low 1 | locus YJL187C, strain SWE1 (second series), active compounds read low 0.996 | locus YJL187C, strain SWE1, active compounds read low 0.99 | locus YJR043C, strain POL32, active compounds read low 1.05 | locus YJR066W, strain TOR1, active compounds read low 0.971
